Reference: PubChem BioAssay (NCATS)
“And” between values parts separate entries of the source, which are not always exact repeats. Identical values can stand only once. Results filed as inconclusive are left out. The source made the active and inactive calls. Unless noted, the call rests on the fitted dose curve; in most records, active means well fitted curve in the direction sought with a large enough effect; inconclusive means small, poorly fitted or top-dose-only effect, or another doubt; inactive means no such curve, though single readings can be large; an effect the other way counts as inactive or inconclusive.

What was measured:
JEG-3 = assay: Primary qHTS to identify gynecologic anti-cancer compounds using libraries of approved drugs and bioactive compounds (AID 1345084); conditions: Gynecologic cancer cell panel viability, ATPlite luminescence, 48 h; series mostly up to 57.5 µM; further: nearly all actives have a fitted effect of over 55% in size; further: potency means the concentration at half of the fitted maximal effect; on activity change, negative = cytotoxicity: on the % scale 0 is the no-effect control and ±100 the full control effect
How it was run: (§1)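 Measured: luminescence after ATPlite addition (15 min, RT). Exposure: 48 h, 37 C, 5% CO2.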

OV90 = assay: as above; conditions: Gynecologic cancer cell panel viability, ATPlite luminescence, 48 h; series mostly up to 57.5 µM
How it was run: as §1

PA-1 = assay: as above; conditions: Gynecologic cancer cell panel viability, ATPlite luminescence, 48 h; series mostly up to 57.5 µM
How it was run: as §1

Tov-21-G = assay: as above; conditions: Gynecologic cancer cell panel viability, ATPlite luminescence, 48 h; series mostly up to 57.5 µM
How it was run: as §1

Tov112D = assay: as above; conditions: Gynecologic cancer cell panel viability, ATPlite luminescence, 48 h; series mostly up to 57.5 µM
How it was run: as §1

SKOV3 = assay: as above; conditions: Gynecologic cancer cell panel viability, ATPlite luminescence, 48 h; series mostly up to 57.5 µM
How it was run: as §1

[1] = biological target: Nuclear receptor subfamily 1 group I member 2 (Rattus norvegicus) (UniProt Q9R1A7); assay: qHTS assay for small molecule activators of the rat pregnane X receptor (rPXR) signaling pathway (AID 651751; call rule not given here; further: 0% is about no effect); conditions: rPXR reporter cells, luciferase (One-Glo), 24 h
Nuclear receptor subfamily 1 group I member 2 (Rattus norvegicus), sequence (Q9R1A7 whole entry, looked up): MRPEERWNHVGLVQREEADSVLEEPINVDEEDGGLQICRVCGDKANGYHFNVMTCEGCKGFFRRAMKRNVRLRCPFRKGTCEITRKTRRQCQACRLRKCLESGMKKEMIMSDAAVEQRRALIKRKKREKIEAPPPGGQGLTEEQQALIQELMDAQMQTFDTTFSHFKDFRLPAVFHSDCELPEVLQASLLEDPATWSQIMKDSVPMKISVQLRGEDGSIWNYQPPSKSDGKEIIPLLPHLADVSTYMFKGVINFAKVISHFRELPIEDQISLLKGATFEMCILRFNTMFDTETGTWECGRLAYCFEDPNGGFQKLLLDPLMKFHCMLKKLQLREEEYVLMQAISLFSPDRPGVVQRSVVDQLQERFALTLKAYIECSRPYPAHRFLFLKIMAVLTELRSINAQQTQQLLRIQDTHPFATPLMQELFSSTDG

[2] = qHTS assay for small molecule activators of the human pregnane X receptor (PXR) signaling pathway (AID 720659; call rule not given here; further: 0% is about no effect)
[3] = qHTS assay to identify inhibitors of the type 1 interferon - major histocompatibility complex class I in skeletal muscle: Counter screen cell viability and HiBit confirmation (AID 1347412); conditions: iHSKM muscle cells + IFN-b, HiBiT or CellTiter-Glo, 24 h; for activity change, negative = inhibition: at 45.9 µM (top of the series); further: potency means the concentration at half of the fitted maximal effect; on activity change, negative = inhibition: on the % scale 0 is the no-effect control and ±100 the full control effect; on all read-outs here: nearly all actives have a fitted effect of over 60% in size
How it was run: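 CRISPR HLA-B*08:01-HiBit immortalized human myoblasts (C25cl48) stimulated with 4 ng/ml IFN-beta and compounds (12-point 1:3, top 46 uM final) for 24 h at 37 C. Duplicate plates read by HiBit lytic luminescence or CellTiter Glo ATP.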

[4] = Drug repurposing screens with cells derived from glioblastoma tumor samples (AID 1345199); conditions: GBM patient neurospheres viability, ATP luminescence, 48 h; further: nearly all actives have a fitted effect of over 40% in size; further: potency means the concentration at half of the fitted maximal effect; on activity, negative = cell killing: on the % scale 0 is the no-effect control and ±100 the full control effect
How it was run: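 Four patient lines of CD133+ GBM neurospheres were screened at several concentrations; hits were retested in those lines plus three slower-growing GBM lines, using 48-hour treatment and ATP-based viability.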

O=c1c2ccccc2nc2n1CCc1c-2[nH]c2ccccc12
inactive: Potency (JEG-3) | Potency (OV90) | Potency (PA-1) | Potency (Tov-21-G) | Potency (Tov112D)

CC(C)c1cc(-c2n[nH]c(=O)n2-c2ccc3c(ccn3C)c2)c(O)cc1O
active: Potency (OV90) 2.51 µM | Potency (PA-1) 0.251 µM | Potency (Tov-21-G) 0.282 µM
inactive: Potency (JEG-3)

O=C(O)CCCc1c[nH]c2ccccc12
inactive: Potency (JEG-3) | Potency (OV90) | Potency (PA-1) | Potency (SKOV3) | Potency (Tov-21-G) | Potency (Tov112D) | max response [1] -0.908% | outcome [2]

Cc1[nH]nc2ccc(-c3cncc(OC[C@@H](N)Cc4ccccc4)c3)cc12
active: Potency (JEG-3) 10 µM | Potency (OV90) 3.55 µM | Potency (PA-1) 3.55 µM | Potency (Tov-21-G) 2.82 µM | Potency (Tov112D) 2 µM | Potency ([3]; HiBiT) 0.991 µM
inactive: activity change, negative = inhibition ([3]; Viability) -12.9%

CCc1cc2c(cc1N1CCC(N3CCOCC3)CC1)C(C)(C)c1[nH]c3cc(C#N)ccc3c1C2=O
inactive: Potency (JEG-3) | Potency (OV90) | Potency (PA-1) | Potency (Tov-21-G) | Potency (Tov112D)

CC(O)C1C(=O)N2C(C(=O)O)=C(SC3CNC(C(=O)N(C)C)C3)C(C)C12 (stereo unspecified)
inactive: Potency (JEG-3) | Potency (OV90) | Potency (PA-1) | Potency (SKOV3) | Potency (Tov-21-G) | Potency (Tov112D)

CN1CCN(Cc2ccc(NC(=O)Nc3ccc(Oc4cc(NC(=O)C5CC5)ncn4)cc3)cc2C(F)(F)F)CC1
active: Potency (JEG-3) 2.82 µM | Potency (OV90) 0.631 µM | Potency (PA-1) 0.794 µM | Potency (Tov112D) 0.708 µM

COC(=O)C1=C(C)NC(C)=C(C(=O)OCCN2CCN(C(c3ccccc3)c3ccccc3)CC2)C1c1cccc([N+](=O)[O-])c1 (stereo unspecified)
inactive: activity, negative = cell killing ([4]; at 45.9 µM (top of the series), tumour line B) -14.4%
active: Potency ([4]; tumour line A) 3.16 µM | Potency ([4]; tumour line C) 16.4 µM | Potency ([4]; tumour line D) 15.8 µM

Cc1nc2ccc(CN(C)c3ccc(C(=O)N[C@@H](CCC(=O)O)C(=O)O)s3)cc2c(=O)[nH]1
inactive: activity, negative = cell killing ([4]; at 45.9 µM (top of the series), tumour line D) -5.32% and -11.6% | activity, negative = cell killing ([4]; at 46.1 µM (top of the series), tumour line C) 0.947% and 1.27%

NC(=O)c1c(OCc2c(F)cc(Br)cc2F)nsc1NC(=O)NCCCCN1CCCC1
inactive: activity change, negative = inhibition ([3]; HiBiT) -22.6%

COc1cc2c(Nc3ccc(NC(=O)c4ccccc4)cc3)ncnc2cc1OCCCN1CCOCC1
inactive: Potency (PA-1) | Potency (Tov112D)
active: Potency (OV90) 25.1 µM | Potency (SKOV3) 11.2 µM

CCN(CC)CCNC(=O)c1ccc2nc(-c3ccccc3)c(-c3ccc(CN4CCC(n5c(=O)[nH]c6ccccc65)CC4)cc3)nc2c1
inactive: Potency (PA-1) | Potency (Tov-21-G) | Potency (Tov112D)

Cc1cnc(-c2cnc(NCCNc3ccc(C#N)cn3)nc2-c2ccc(Cl)cc2Cl)[nH]1
inactive: Potency (PA-1) | Potency (SKOV3) | Potency (Tov-21-G) | Potency (Tov112D)

Cc1cc(C(=O)N2CCN(c3cccc(Cl)c3)CC2)n(-c2ccccc2)n1
inactive: Potency (OV90) | activity change, negative = inhibition ([3]; Viability) -19.8%
active: Potency (PA-1) 5.01 µM | Potency (Tov112D) 3.98 µM

CCn1nnc2c(N3CCOCC3)nc(-c3ccc(NC(=O)Nc4ccc(C(=O)N5CCN(C)CC5)cc4)cc3)nc21
active: Potency (PA-1) 0.398 µM | Potency (SKOV3) 0.316 µM | Potency (Tov-21-G) 0.224 µM | Potency ([3]; Viability) 0.991 µM

COC(=O)Nc1nc2ccc(C(=O)c3ccc(F)cc3)cc2[nH]1
active: Potency (PA-1) 2 µM | Potency (Tov112D) 3.55 µM
inactive: Potency (OV90)

Cc1nc(Nc2n[nH]c3c2CN(C(=O)N[C@H](CN(C)C)c2ccccc2)C3(C)C)c2sccc2n1
inactive: activity change, negative = inhibition ([3]; Viability) 5.01%
active: Potency (OV90) 1.58 µM | Potency (SKOV3) 7.08 µM | Potency (Tov112D) 8.91 µM | Potency ([3]; HiBiT) 0.0625 µM

COC(=O)Nc1ccc(-c2nc(N3CCOCC3)c3cnn(C4CCN(Cc5cccnc5)CC4)c3n2)cc1
active: Potency (OV90) 4.47 µM | Potency (PA-1) 15.8 µM | Potency (SKOV3) 2 µM | Potency (Tov-21-G) 2.82 µM

CNC(=O)c1cc(Oc2ccc(NC(=O)Nc3cc(C(C)(C)C)nn3-c3ccc4ncccc4c3)c(F)c2)ccn1
inactive: activity change, negative = inhibition ([3]; Viability) 26.8%
active: Potency (PA-1) 20 µM | Potency (Tov-21-G) 28.2 µM | Potency ([3]; HiBiT) 3.94 µM

Nc1ncnc2c1c(-c1cnc3[nH]ccc3c1)nn2C1CCCC1
active: Potency (OV90) 5.01 µM | Potency (PA-1) 8.91 µM | Potency (Tov-21-G) 6.31 µM | Potency (Tov112D) 5.01 µM | Potency ([3]; HiBiT) 2.22 µM

COc1ccc(C(=O)CC2(O)C(=O)Nc3c(Cl)ccc(Cl)c32)cc1 (stereo unspecified)
inactive: Potency (OV90)
active: Potency (PA-1) 8.91 µM | Potency (Tov112D) 3.98 µM

O=C(Nc1cc(C(F)(F)F)cc(C(F)(F)F)c1)c1cc(Cl)ccc1O
active: Potency (OV90) 8.91 µM | Potency (PA-1) 1.58 µM | Potency (SKOV3) 3.55 µM | Potency (Tov-21-G) 8.91 µM | Potency (Tov112D) 3.55 µM | Potency ([3]; HiBiT) 15.7 µM

COc1c(OCCCN2CCOCC2)ccc2c3n(c(=NC(=O)c4cnc(N)nc4)nc12)CCN3
active: Potency (PA-1) 0.631 µM | Potency (SKOV3) 0.0631 µM
inactive: activity change, negative = cytotoxicity (Tov112D) -17.3% [at 11.6 µM]

O=C(Cc1ccc(-c2ccc(OCCN3CCOCC3)cc2)cn1)NCc1ccccc1
active: Potency (OV90) 2.82 µM | Potency (PA-1) 1.26 µM | Potency (Tov-21-G) 2 µM | Potency (Tov112D) 1 µM

Cc1ccc(C(=O)Nc2ccc(CN3CCN(C)CC3)c(C(F)(F)F)c2)cc1C#Cc1cnc2cccnn12
active: Potency (OV90) 15.8 µM | Potency (PA-1) 8.91 µM | Potency (SKOV3) 10 µM | Potency (Tov-21-G) 7.08 µM | Potency (Tov112D) 7.94 µM

CC[C@@]1(O)C(=O)OCc2c1cc1n(c2=O)Cc2cc3cc(O)ccc3nc2-1
active: Potency (PA-1) 0.282 µM | Potency (Tov-21-G) 3.55 µM | Potency (Tov112D) 0.0794 µM | Potency ([3]; HiBiT) 2.79 µM
inactive: activity change, negative = inhibition ([3]; Viability) 8.39%

Cc1nc(N)ncc1-c1nc(N2CCOCC2)c2sc(C(C)(C)O)cc2n1
active: Potency (OV90) 3.55 µM | Potency (PA-1) 7.94 µM | Potency (SKOV3) 2.82 µM | Potency (Tov-21-G) 7.94 µM
